Compound activity from PubChem BioAssay.
A selection: hits, their analogues and other compounds. The true share with any hit is near 2.4%.
D2 ag-1 – agonists of human D2 dopamine receptor; 340,000 compounds, 0.53% hits; activation, % at 2 µM; P14416; AID 485358; HEK293 T-REx D2 cells, calcium flux agonist mode;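 active = activation over 3 SD above normal in the single-dose calcium agonist read, cut at about 30% in these data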; also: 0% is about no effect
Target sequence (P14416 whole entry, looked up): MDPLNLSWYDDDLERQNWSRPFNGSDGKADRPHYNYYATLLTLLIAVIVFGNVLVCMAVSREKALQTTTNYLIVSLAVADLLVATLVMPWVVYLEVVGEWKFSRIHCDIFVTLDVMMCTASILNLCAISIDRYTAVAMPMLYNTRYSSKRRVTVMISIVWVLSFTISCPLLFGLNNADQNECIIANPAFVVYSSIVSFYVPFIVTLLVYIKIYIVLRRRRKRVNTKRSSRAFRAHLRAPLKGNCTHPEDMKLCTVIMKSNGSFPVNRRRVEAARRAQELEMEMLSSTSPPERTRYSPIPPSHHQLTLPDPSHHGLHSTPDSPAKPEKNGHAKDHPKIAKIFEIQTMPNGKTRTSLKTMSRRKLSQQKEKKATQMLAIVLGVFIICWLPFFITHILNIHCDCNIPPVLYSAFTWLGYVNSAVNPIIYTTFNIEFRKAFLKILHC
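Tetracycline-induced HEK293 Trex cells with D2 receptor force-coupled to calcium signaling, plated overnight at 30 C and loaded with no-wash calcium dye. Calcium flux read kinetically for 180 s after compound addition; responses flag agonists.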
D2 ag-2 – activates the human D2 dopamine receptor; P14416; DiscoveRx PathHunter D2 beta-arrestin, luminescence, 90 min; 100% = 57 uM dopamine signal; activation, % (test concentration not listed); 360,000 compounds, 0.084% hits; AID 624465; in the data active = activation above about 40%
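Agonist mode: compounds alone added to overnight-plated D2 PathHunter cells for 90 min at 37 C, with 57 uM final dopamine (EC100) defining full response. Beta-arrestin recruitment detected by chemiluminescent reagent, read after 1 h at ambient temperature.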
D2 PAM-1 – positive allosteric modulators of human D2 dopamine receptor. P14416. HEK293 T-REx D2, calcium flux, EC20 dopamine potentiation. potentiation, % at 10 µM. 340,000 compounds, 0.34% hits;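 active = potentiation over 3 SD above the plate norm, cut at about 30% in these data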; also: 0% is about no effect
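Potentiation of an EC20 dopamine calcium response is measured in a force-coupled, tetracycline-inducible Hek293 Trex D2 line. Compound-only kinetic reads over 180 s flag agonists before dopamine addition.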
D2 antag – antagonists of human D2 dopamine receptor; HEK293 TREx D2 cells, calcium flux, dopamine EC80; P14416; inhibition, % at 10 µM; 340,000 compounds, 2% hits; in the data active = inhibition above about 30%; inactive = below that, where a call was filed; also: 0% is about no effect
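Compounds are added to dye-loaded, induced HEK293 T-REx cells coupled to calcium release via D2; after a 3 min kinetic read an EC80 dopamine stimulus is given and fluorescence is recorded for 3 more min.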
D2 PAM-2 – potentiates the human D2 dopamine receptor allosterically; P14416; DiscoveRx D2 beta-arrestin cells, luminescence, 90 min; 100% = 57 uM dopamine signal; potentiation, % (concentration not given with the values); 360,000 compounds, 0.23% hits; in the data active = potentiation above about 50%
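PathHunter D2 cells, attached overnight at 37 deg C, received compound in DMSO plus dopamine at EC20 (50 nM final) for 90 min at 37 deg C. Beta-arrestin recruitment was read as luminescence after 1 h with detection reagent at ambient temperature.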
* marks the source's active call; other numbers are inactive results; u = inconclusive; x = no result given; ! = a repeat was not active.

SMILES	D2 ag-1	D2 ag-2	D2 PAM-1	D2 antag	D2 PAM-2
COc1ccc(NC(=O)CN2C(=O)NC(C)(c3ccc4c(c3)OCCO4)C2=O)cc1S(N)(=O)=O (stereo not given)	x	3	x	x	-2
Cc1sc2ncnc(N3CCCCC3)c2c1C	0	-2	16	18	-1
CCC(Sc1nnc(C)n2c1cc1occc12)C(=O)Nc1ccccc1F (stereo not given)	1	x	3	x	x
O=C(NN1CCN(Cc2ccccc2)CC1)c1ccc(Cl)cc1	2	0	-38	67*	-27
CCOc1ccc(CCNC(=O)c2ccc3c(c2)N(Cc2ccc(F)cc2)CCS3)cc1	x	x	4	x	x
O=C(CCN1CCOCC1)NNC(=O)c1ccc([N+](=O)[O-])cc1[N+](=O)[O-]	x	6	x	x	59*
O=C(CN1CCN(c2ccccn2)CC1)Nc1ccccc1	1	6	8	31*	-11
c1ccc(CCc2nc(-c3ccccc3)no2)cc1	1	-1	39*	15	-11
COc1ccc(O)c(CNn2c(-c3ccc(Br)cc3)nc3ccccc3c2=O)c1	-2	-3	3	50*	8
CCOC(=O)N1CCc2c(sc3c2c(=O)n(Cc2ccccc2)c(=O)n3CC(=O)Nc2ccc(C)cc2C)C1	x	x	2	x	x
COc1ccc(NC(=O)CN2CCN(Cc3ccccc3)S2(=O)=O)c(OC)c1	-2	x	x	x	x
CC1CCN(c2nc3c(S(=O)(=O)c4cccc(Cl)c4)nnn3c3ccsc23)CC1	0	x	5	x	x
COc1ccc2ccccc2c1-c1sc(Nc2ccccc2)n[n+]1-c1ccc(F)cc1	1	-6	-8	32*	-31
O=C(O)c1cccnc1Nc1cccc(C(F)(F)F)c1	-1	-1	5	56*	17
COc1ccc(C(=O)Oc2ccc3c(c2)OCO3)cc1OC	5	-4	0	10	3
Cc1nc2sccn2c(=O)c1CCN1CCC(=C(c2ccccc2)c2ccc(F)cc2)CC1	2	x	-25	73*	x
Cc1ccc(S(=O)(=O)N2CCOCC2)cc1C(=O)N1CCOCC1	x	-2	18	x	-3
COc1ccc(N(CC(=O)Nc2cccnc2)S(=O)(=O)c2ccc(C)cc2)cc1Cl	5	-1	x	4	-20
Cc1cc(F)ccc1C(O)c1ncc(-c2ccccc2C(F)(F)F)[nH]1 (stereo not given)	x	6	x	x	-4
COc1ccc(Nc2cc(C(=O)NCCCN3CCOCC3)c3ccccc3n2)cc1OC	0	-6	-5	30*	-10
NNC(=O)/C(=C\c1cccs1)NC(=O)c1ccccc1	0	-4	-21	31*	-22
C/C(CC(=O)Nc1ccc2c(c1)OCCO2)=N\NC(=O)COc1ccccc1C	0	-1	-8	-20	-8
CCn1cc(C(=O)N2CCOCC2)c(=O)c2cc(S(=O)(=O)N(C)C3CCCCC3)ccc21	-1	-3	32*	0	-2
O=C(N/N=C/c1ccsc1)C1CC1	0	-2	40*	0	-3
Cc1ccc(C(NC(=O)c2ccccc2S(C)(=O)=O)c2ccccc2)cc1 (stereo not given)	-1	-1	34*	-17	-5
SMILES	D2 ag-1	D2 ag-2	D2 PAM-1	D2 antag	D2 PAM-2
O=C1Cc2cc(S(=O)(=O)N3CCN(c4ccccc4)CC3)ccc2N1	1	-6	-2	-14	-7
CCc1ccc(C(=O)N/N=C/c2ccc(Cl)cc2Cl)nc1	1	x	-18	73*	x
Oc1ccc(C2CNCCc3c2cc(O)c(O)c3Cl)cc1 (stereo not given)	0	u	9	-3	58*!
COc1ccc(OC)c(NCc2nnc(-c3ccccc3)o2)c1	0	-1	0	-22	-3
CCC(=O)Nc1ccc(-n2nnnc2SCC(=O)NNC(=O)c2ccco2)cc1	1	-4	-16	3	-9
CN1CCCC(CC2Oc3ccccc3Sc3ccccc32)C1 (stereo not given)	3	-6	-33	96*	-17
COc1ccc(C(=O)O/N=C(\N)c2ccc(Cl)cc2)cc1	0	u	1	-18	0
COc1cccc(S(=O)(=O)Nc2cccc(C(=O)N3CCCC3)c2)c1	0	6	-1	-3	-5
COc1ccccc1N1CCN(C(=O)c2cc3c(s2)CCCCC3)CC1	x	3	x	x	4
O=C(O)c1ccc([N+](=O)[O-])cc1	x	-1	x	x	-3
COc1ccc(NS(=O)(=O)c2ccc(C)c(C(=O)N(C)CC(=O)Nc3cccc(OC)c3)c2)cc1	-1	-6	-4	12	2
CCOc1ccc2noc3c2c1C(=O)c1ccccc1-3	x	2	x	x	5
CCOC(=O)C1CCCN(C(=O)c2ccc(F)c(Cl)c2)CC1 (stereo not given)	x	3	x	x	-3
CC(=O)c1cccc(OCC(O)CNCCc2ccc(Cl)cc2)c1 (stereo not given)	1	3	5	-13	-32
Cc1ccc(NC(=O)CCn2c(=O)c3cccn3c3ccccc32)c(Cl)c1	1	x	11	x	x
O=C(NCCN1CCCC1)c1ccc2c(c1)N(Cc1ccc(F)cc1)C(=O)c1ccccc1S2=O (stereo not given)	1	-1	8	-5	-8
Cc1nn(C(=O)Cn2ccc([N+](=O)[O-])n2)c(C)c1Br	-2	2	31*	12	-4
O=C(Nc1nccs1)C1CCCN(S(=O)(=O)c2cccc3cccnc23)C1 (stereo not given)	0	-2	4	39*	1
Cc1cccc2cc(CN(Cc3cccs3)C3(c4nnnn4C4CCCC4)CCCC3)c(=O)[nH]c12	1	-2	7	77*	-5
CN(c1ccc(F)cc1)S(=O)(=O)N1CCCC(C(=O)NCc2cccc(Br)c2)C1 (stereo not given)	0	x	-6	x	x
Nn1c(SCCOc2ccccc2)nnc1-c1cccnc1	1	-4	1	33*	-2
COc1ccc(C)cc1S(=O)(=O)Nc1ccc(F)c(Cl)c1	0	-3	-1	32*	28
Cc1ccc(Cn2ccn(Cc3ccccc3F)c(=O)c2=O)cc1	1	x	-2	x	x
COc1ccccc1CCNC(=O)CCc1c(C)c2cc3c(C)coc3cc2oc1=O	-1	x	-3	x	x
CN(C)c1ccc(/C=C(\C#N)C(=O)c2ccccc2)cc1	163*	0	-8	-71	-5
O=C(NCCN1CCOCC1)c1cccc(Br)c1	x	2	x	x	-6
Cn1c(CN2CCOCC2)c(C#N)c2ccccc21	0	-1	1	1	-11
